Assay outcomes (PubChem)
Mcl1 Bid PPI – Mcl-1/Bid binding inhibitors, primary screen, biochemical, TR-FRET, 1536-well; AID 1021, 2008; TR-FRET Mcl-1/Bid-Dy647 peptide binding; hit rate 0.97% among 220,000; inhibition, % at 21.7 µM;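 active = compounds that cut the binding signal by more than half at the single screening dose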;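 also: His-tagged Mcl-1 with europium anti-His antibody binding Bid BH3 peptide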
Target sequence (Q07820 whole entry, looked up): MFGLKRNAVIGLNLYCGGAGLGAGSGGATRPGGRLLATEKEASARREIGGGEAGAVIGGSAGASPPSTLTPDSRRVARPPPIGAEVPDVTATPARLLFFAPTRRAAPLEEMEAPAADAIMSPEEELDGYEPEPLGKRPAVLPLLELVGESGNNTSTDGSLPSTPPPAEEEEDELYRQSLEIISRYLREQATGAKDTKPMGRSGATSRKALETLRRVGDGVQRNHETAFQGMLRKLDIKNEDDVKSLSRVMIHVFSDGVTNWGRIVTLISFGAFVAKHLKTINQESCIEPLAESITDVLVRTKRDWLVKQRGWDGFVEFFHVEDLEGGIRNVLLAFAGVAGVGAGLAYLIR
Mcl-1 Bim block – inhibitors of Bim peptide binding to Mcl-1, primary screen, biochemical, bead-based flow cytometry, multiplex | Bim peptide-Mcl-1 binding | inhibition, % at 10 µM | hit rate 0.1% among 190,000; in the data active = inhibition above about 40%
14-3-3 Bad PPI – inhibitors of 14-3-3 zeta/Bad binding, primary screen, biochemical, TR-FRET, bovine 14-3-3 zeta | inhibition, % at 21.7 µM | AID 781, 2007 | hit rate 0.71% among 220,000 | 14-3-3 protein zeta/delta (Bos taurus), P63103 | TR-FRET 14-3-3zeta/Dy647-pBad peptide displacement, 1 h;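 active = inhibition above about 70%, limit read from the data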
Target sequence (P63103 whole entry, looked up): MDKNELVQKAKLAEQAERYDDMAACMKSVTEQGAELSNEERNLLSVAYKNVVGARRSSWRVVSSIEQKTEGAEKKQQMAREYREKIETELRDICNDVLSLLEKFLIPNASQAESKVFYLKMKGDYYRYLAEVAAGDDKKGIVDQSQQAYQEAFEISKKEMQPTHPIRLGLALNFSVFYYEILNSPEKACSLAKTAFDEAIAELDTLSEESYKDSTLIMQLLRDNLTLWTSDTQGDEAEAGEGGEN
Mcl1-Noxa inh – Mcl-1/Noxa binding inhibitors, primary screen, biochemical, TR-FRET, 1536-well; Induced myeloid leukemia cell differentiation protein Mcl-1 (Homo sapiens), Q07820; TR-FRET Mcl-1/Noxa peptide binding, 2 h; inhibition, % at 21.7 µM; hit rate 1.5% among 220,000; AID 1022, 2008;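 active = compounds that cut the protein-peptide binding signal by more than 50% relative to plate controls in a single-dose test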;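 also: His-tagged Mcl-1 with rhodamine Noxa BH3 peptide and terbium anti-His antibody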
MCL1 BIM primary – inhibitors of MCL1 binding to BIM-BH3, primary screen, biochemical, fluorescence polarization; Induced myeloid leukemia cell differentiation protein Mcl-1 (Homo sapiens), Q07820; GST-MCL1 / FITC-Bim-BH3 fluorescence polarization; inhibition, % at 10.9 µM; hit rate 0.68% among 320,000;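 active = inhibition above the mean inhibition of all tested compounds plus 3 SD, set per campaign, cut at about 40% in these data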;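 also: higher means more loss of mP so more displacement of Bim peptide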
eIF4E-4G inh – eIF4E–eIF4G protein interaction inhibitors, primary screen, biochemical, uHTS, TR-FRET, eIF4GI fragment; hit rate 0.37% among 220,000; inhibition, % at 21.7 µM; Eukaryotic translation initiation factor 4E (Mus musculus) + Eukaryotic translation …; TR-FRET eIF4E-eIF4GI(517-606) binding, 2 h; AID 782, 2007;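 active = inhibition above about 30%, limit read from the data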
Numbers stand for hits; 0 = inactive; - = not tested or not shown; [ ] = dose if it differs, or a comment. Only some compounds are listed: those with a hit (about 2.6% of all), similar ones and a draw of the others.

SMILES | Mcl1 Bid PPI | Mcl-1 Bim block | 14-3-3 Bad PPI | Mcl1-Noxa inh | MCL1 BIM primary | eIF4E-4G inh
Cc1ccc(-c2cc(C(=O)NCCCn3ccnc3)c3cc(Br)ccc3n2)o1 | 0 | 0 | 0 | 76 | 0 | 0
CCOC(=O)N1CCC(N2Cc3cccc(C(=O)NCc4ccc(OC)cc4)c3C2=O)CC1 | 0 | 0 | 0 | 0 | 0 | 0
COc1ccccc1CNC(=O)C1CC(c2c(Cl)cccc2Cl)=NO1 (configuration not stated) | 0 | 0 | 70.4 | 0 | 0 | 0
COc1cccc(/C=c2/s/c(=C(\C#N)C(=O)N3CCOCC3)n(-c3ccccc3)c2=O)c1 | 53.1 | 0 | 76.4[fluorescence artefact?] | 0 | 0 | 0
CCOC(=O)c1ccc(S(=O)(=O)NCC(c2ccc(N(C)C)cc2)c2c[nH]c3ccccc23)cc1 (configuration not stated) | 0 | 0 | 0 | 0 | 0 | 0
COc1ccc(OC)c(-c2cc(C(=O)Nc3ccc(F)cc3F)no2)c1 | 0 | 0 | 88 | 0 | 0 | 0
Cc1ccc(NC(=O)Cn2c(O)c(N=NC(=O)c3cc4ccccc4cc3O)c3ccccc32)cc1 | 80.2 | 0 | 82.2[fluorescence artefact?] | 99.1 | 0 | 0
CCOCCCNC(=O)c1ccc(Cn2c(=S)[nH]c3c([nH]c4ccc(OC)cc43)c2=O)cc1 | 0 | 0 | 0 | 56.2 | 0 | 0
Cc1ccc(SCC(=O)OC(C)C(=O)NCc2ccccc2)cc1 (configuration not stated) | - | - | - | - | 0 | -
CC(=O)N1CCN(c2nc(-c3ccco3)c3c(c2C#N)CC(C)(C)SC3)CC1 | 0 | 0 | 0 | 0 | 0 | 0
COc1ccccc1NC(=O)Nc1nn(C)c2cccc(N(C)C)c12 | 0 | - | 0 | 0 | 0 | 0
CCOc1ccc(-c2c(C(=O)N/N=C/c3c[nH]c4ccccc34)nnn2-c2nonc2N)cc1 | - | - | - | - | 0 | -
CCc1ccc(CNC(=O)CCc2cn(C)c3ccccc23)cc1 | - | - | - | - | 0 | -
Cc1c(C(=O)N2CCN(CC(=O)Nc3ccccc3Cl)CC2)oc2ccc(Br)cc12 | - | - | - | - | 0 | -
Cc1cc(/C=N/NC(N)=S)c(C)n1-c1ccc(Cl)c(Cl)c1 | 0 | 0 | 0 | 0 | 0 | 0
Cc1cc(/C=C2/C(=O)NN(c3ccccc3)C2=O)c(C)n1-c1cccc(O)c1 | 0 | 0 | 0 | 87 | 0 | 0
O=C(COC(=O)c1ccc2ncsc2c1)NC(=O)c1ccccc1 | 0 | 0 | 0 | 0 | 0 | 0
CCOC(=O)NNc1ccc2nonc2c1[N+](=O)[O-] | 0 | - | 0 | 97 | 0 | 0
COCCN(CCOC)C(=O)c1c[nH]c2ccc(S(=O)(=O)N(C)c3ccc(F)cc3)cc2c1=O | 62 | 0 | 0 | 0 | 0 | 0
Cc1cc(=O)oc2cc(Oc3ccc([N+](=O)[O-])cc3[N+](=O)[O-])ccc12 | 0 | 0 | 0 | 0 | 0 | 0
Cc1sc(NC(=O)c2ccccc2)c(C(=O)N2CCN(C)CC2)c1C | 86 | 0 | 0 | 0 | 0 | 0
O=C(CCS(=O)(=O)c1ccc(Br)s1)NC1CCCCCC1 | 78.1 | 0 | 0 | 0 | 0 | 0
COCOc1cc(O)c(C(=O)/C=C/c2ccccc2)c(OCOC)c1 | - | - | - | - | 0 | -
COC(=O)c1cc(CN2CCN(c3ccccc3)CC2)ccc1O | - | - | - | - | 0 | -
OC(CN1CCOCC1)c1ccc(F)cc1 (configuration not stated) | 0 | 0 | 0 | 0 | 0 | 0
SMILES | Mcl1 Bid PPI | Mcl-1 Bim block | 14-3-3 Bad PPI | Mcl1-Noxa inh | MCL1 BIM primary | eIF4E-4G inh
CC1CN(Cc2ccccc2Cl)CC(C)O1 (configuration not stated) | 51.4 | 0 | 0 | 0 | 0 | 0
COc1ccccc1NC(=O)C(C)OC(=O)C1CCC(C(C)(C)C)CC1 (configuration not stated) | - | - | - | - | 0 | -
COc1ccc(C)cc1N(C(=O)c1ccc(F)cc1)c1nc2ccccc2s1 | 58.9 | 0 | 0 | 0 | 0 | 0
COc1ccccc1OCC(=O)Nc1ccc(S(=O)(=O)N(C)c2ccccc2)cc1 | - | - | - | - | 0 | -
COc1ccc(NN=Nc2nc3c([nH]2)c(=O)n(C)c(=O)n3C)cc1 | 0 | - | 0 | 67 | 0 | 0
Cc1ccc(N=C2NC(=O)/C(=C/C=C/c3ccco3)S2)cc1 | 0 | 0 | 0 | 81.7 | 0 | 0
O=S(=O)(c1ccc(Cl)cc1)N1CCCc2ccccc21 | - | - | - | - | 0 | -
COc1cc(S(=O)(=O)Nc2ccccc2C(=O)N2CCCCC2)ccc1NC(C)=O | - | - | - | - | 0 | -
O=C(CSc1ncnc2[nH]ncc12)Nc1nc(-c2ccc(F)c(F)c2)cs1 | 0 | 0 | 73.8 | 0 | 0 | 0
CCCN1C(=O)C2(/C(=C(\O)c3ccc4c(c3)OCCO4)C(=O)C(=O)N2CCCOC)c2ccccc21 (configuration not stated) | 0 | 0 | 0 | 0 | 0 | 0
CN(C)Cc1c(O)ccc2c(-c3ccccc3)cc(=O)oc12 | 0 | 0 | 0 | 0 | 0 | 0
C#CCOCCOCCOCCNc1nc(N2CCN(C(=O)[C@H](C)n3cc(CCCN=C(N)N)nn3)CC2)nc(N2CCN(C(=O)[C@H](Cc3ccc(O)cc3)n3cc(CCO)nn3)CC2)n1 | 0 | 0 | 78 | 0 | 0 | 0
COc1ccc(C(=O)NC2CC2)cc1OC1CCN(Cc2ccc(F)cc2Cl)CC1 | - | - | - | - | 0 | -
c1ccc2nc3ccccc3nc2c1 | 85.7 | 0 | 0 | 0 | 0 | 0
CN(C)c1ccc(/C=N/N=C(N)N)cc1[N+](=O)[O-] | 0 | 0 | 0 | 0 | 0 | 0
COc1ccc(C(=O)/C=C/c2cc(OC)c(O)c(OC)c2)c(F)c1 | 0 | 0 | 0 | 55 | 0 | 0
O=C(COC(=O)c1c2c(nc3ccccc13)CCN(Cc1ccccc1)C2)Nc1c(F)cccc1F | 0 | 0 | 0 | 0 | 40.8 | 0
N=c1c(C(=O)NCc2ccco2)cc2c(=O)n3ccccc3nc2n1CC1CCCO1 (configuration not stated) | - | - | - | - | 0 | -
Cc1ccc(C)c(C(C)NC(=O)Cc2cccs2)c1 (configuration not stated) | - | - | - | - | 0 | -
Cc1ccc(S(=O)(=O)/N=C(/Nc2cccc(O)c2)c2ccccc2)cc1 | - | - | - | - | 0 | -
CS(=O)(=O)N1CCC(Oc2cccc(C(=O)NCCCC3CCCC3)c2)CC1 | - | - | - | - | 0 | -
CNc1ccc(Br)cc(C(=O)/C=C/c2cccc(Cl)c2Cl)c1=O | 92 | 0 | 0 | 106 | - | 0
CC1CCC(C(C)C)C2=C1C(C#N)(C#N)C(C#N)(C#N)C(c1ccccc1)N2 (configuration not stated) | 0 | 0 | 0 | 56 | 0 | 0
Cc1[nH]n(-c2cccc3ccccc23)c(=O)c1C=Nc1ccc2[nH]c(=O)[nH]c2c1 | 0 | 0 | 0 | 0 | 0 | 0
Cc1ccc(NC(=O)c2cc(S(=O)(=O)NCCC3=CCCCC3)ccc2F)cc1F | 0 | 68 | 0 | 0 | 0 | 0
